According to article PMC11066047:

The substances below were run against 26S proteasome regulatory subunit 4 homolog (UniProt P40327) (assay: cross-link between two proteins; cross-linking mass spectrometry).
Chain of 26S proteasome regulatory subunit 4 homolog (P40327 whole entry): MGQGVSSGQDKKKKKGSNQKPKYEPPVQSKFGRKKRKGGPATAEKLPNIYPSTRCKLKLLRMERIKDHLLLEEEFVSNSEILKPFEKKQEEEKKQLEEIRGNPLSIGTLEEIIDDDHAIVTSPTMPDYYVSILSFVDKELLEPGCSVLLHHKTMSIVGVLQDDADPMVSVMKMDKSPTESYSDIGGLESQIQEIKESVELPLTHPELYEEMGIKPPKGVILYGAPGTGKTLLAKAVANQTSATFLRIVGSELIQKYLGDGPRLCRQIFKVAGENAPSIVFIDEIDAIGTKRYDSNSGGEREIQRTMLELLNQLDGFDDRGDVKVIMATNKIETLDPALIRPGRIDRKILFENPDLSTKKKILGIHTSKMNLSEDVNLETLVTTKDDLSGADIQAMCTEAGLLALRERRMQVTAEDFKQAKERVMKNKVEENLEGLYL

Chain of Heat shock protein SSA2, P10592 (P10592 whole entry): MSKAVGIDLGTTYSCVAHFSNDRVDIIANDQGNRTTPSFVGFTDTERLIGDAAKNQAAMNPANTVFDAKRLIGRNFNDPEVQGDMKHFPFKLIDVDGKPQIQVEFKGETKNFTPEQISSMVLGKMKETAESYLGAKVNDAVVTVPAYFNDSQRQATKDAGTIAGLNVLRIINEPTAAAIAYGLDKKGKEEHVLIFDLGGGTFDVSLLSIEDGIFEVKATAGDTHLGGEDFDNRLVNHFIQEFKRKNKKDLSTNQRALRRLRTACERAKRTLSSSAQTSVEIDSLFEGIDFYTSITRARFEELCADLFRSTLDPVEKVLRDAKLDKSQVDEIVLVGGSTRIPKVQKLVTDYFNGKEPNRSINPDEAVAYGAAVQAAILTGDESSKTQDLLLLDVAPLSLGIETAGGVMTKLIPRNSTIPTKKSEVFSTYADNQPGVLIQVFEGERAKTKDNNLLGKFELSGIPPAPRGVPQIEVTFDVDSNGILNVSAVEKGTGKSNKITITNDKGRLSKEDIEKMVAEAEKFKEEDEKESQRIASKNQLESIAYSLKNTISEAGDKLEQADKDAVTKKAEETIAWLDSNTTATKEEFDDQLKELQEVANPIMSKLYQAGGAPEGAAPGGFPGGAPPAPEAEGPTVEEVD

Listed as a hit, yes:
26S proteasome regulatory subunit RPN2, P32565
26S proteasome regulatory subunit 6A, P33297
26S proteasome regulatory subunit 7 homolog, P33299

These substances were tested against 26S proteasome regulatory subunit 8 homolog (UniProt Q01939) in the same assay as above.
Chain of 26S proteasome regulatory subunit 8 homolog (Q01939 whole entry): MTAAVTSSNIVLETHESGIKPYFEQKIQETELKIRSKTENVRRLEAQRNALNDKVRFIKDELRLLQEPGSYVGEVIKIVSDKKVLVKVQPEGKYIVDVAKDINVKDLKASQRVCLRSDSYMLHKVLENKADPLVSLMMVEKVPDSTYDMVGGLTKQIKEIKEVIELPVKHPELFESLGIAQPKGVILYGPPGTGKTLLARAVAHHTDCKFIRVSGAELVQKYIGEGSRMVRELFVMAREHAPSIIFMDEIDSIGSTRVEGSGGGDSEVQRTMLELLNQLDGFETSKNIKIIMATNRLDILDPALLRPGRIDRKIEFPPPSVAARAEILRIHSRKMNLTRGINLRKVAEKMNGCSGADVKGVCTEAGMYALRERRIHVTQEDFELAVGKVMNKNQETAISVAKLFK

Listed as a hit, yes:
26S proteasome regulatory subunit RPN2, P32565
26S proteasome regulatory subunit 4 homolog, P40327
Ubiquitin C-terminal hydrolase RPN11, P43588

These substances were tested against 26S proteasome regulatory subunit RPN3 (UniProt P40016) in the same assay as above.
Chain of 26S proteasome regulatory subunit RPN3 (P40016 whole entry): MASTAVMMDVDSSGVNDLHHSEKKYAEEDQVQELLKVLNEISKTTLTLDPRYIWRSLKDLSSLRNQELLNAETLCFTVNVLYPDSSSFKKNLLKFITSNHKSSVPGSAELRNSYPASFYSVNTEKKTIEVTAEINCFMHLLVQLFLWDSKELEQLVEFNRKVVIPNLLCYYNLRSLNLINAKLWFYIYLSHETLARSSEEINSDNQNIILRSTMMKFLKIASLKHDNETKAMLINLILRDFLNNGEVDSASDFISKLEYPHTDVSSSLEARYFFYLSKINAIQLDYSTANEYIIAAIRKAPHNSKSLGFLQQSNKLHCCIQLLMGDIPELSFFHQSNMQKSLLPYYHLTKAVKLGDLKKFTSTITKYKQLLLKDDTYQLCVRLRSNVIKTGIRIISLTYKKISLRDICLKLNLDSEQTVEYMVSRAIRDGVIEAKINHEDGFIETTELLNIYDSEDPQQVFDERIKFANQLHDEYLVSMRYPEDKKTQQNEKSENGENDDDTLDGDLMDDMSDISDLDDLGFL

Listed as a hit, yes:
26S proteasome regulatory subunit RPN2, P32565
26S proteasome regulatory subunit 6B homolog, P33298
Heat shock protein STI1, P15705
26S proteasome regulatory subunit RPN12, P32496

Each substance was assayed against Ribosome-associated molecular chaperone SSB1 (UniProt P11484) (assay: cross-link between two proteins; affinity purification or IP with mass spectrometry; cross-linking mass spectrometry).
Chain of Ribosome-associated molecular chaperone SSB1 (P11484 whole entry): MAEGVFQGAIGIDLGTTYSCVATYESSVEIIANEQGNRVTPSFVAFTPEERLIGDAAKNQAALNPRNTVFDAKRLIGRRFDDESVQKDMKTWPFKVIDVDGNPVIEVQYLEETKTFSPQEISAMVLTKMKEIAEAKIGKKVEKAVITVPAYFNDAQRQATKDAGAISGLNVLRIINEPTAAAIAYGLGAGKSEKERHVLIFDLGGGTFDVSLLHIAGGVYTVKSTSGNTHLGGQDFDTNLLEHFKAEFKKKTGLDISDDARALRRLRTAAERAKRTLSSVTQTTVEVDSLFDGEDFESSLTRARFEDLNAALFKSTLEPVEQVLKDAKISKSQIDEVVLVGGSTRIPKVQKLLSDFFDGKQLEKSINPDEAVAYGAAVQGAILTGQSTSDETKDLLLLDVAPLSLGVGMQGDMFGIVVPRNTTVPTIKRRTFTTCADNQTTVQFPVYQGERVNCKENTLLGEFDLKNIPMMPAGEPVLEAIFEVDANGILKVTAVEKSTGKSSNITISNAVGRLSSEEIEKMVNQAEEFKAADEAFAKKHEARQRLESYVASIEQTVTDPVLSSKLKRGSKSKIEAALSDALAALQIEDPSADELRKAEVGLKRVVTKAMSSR

Listed as a hit, yes:
Large ribosomal subunit protein uL29B, P0CX85
Large ribosomal subunit protein eL24A, P04449
Polyadenylate-binding protein, cytoplasmic and nuclear, P04147
Heat shock protein SSA2, P10592
Enolase 1, P00924
